TIM10 inh: inhibits growth of TIM10 yeast strain. actives 1.4% (n = 330,000). inhibition, % at 10 µM. S. cerevisiae TIM10 strain growth, BacTiter-Glo luminescence, 24 h;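 active = inhibition of 40% or more at the single tested concentration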;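 also: wild-type TIM10 isogenic control strain grown at permissive 25 °C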
SKKanGAS inh: SKKanGAS growth inhibition. S. pyogenes SKKanGAS, kanamycin growth, BacTiter-Glo, 6 h. inhibition, % at 7.5 µM. actives 1.3% (n = 300,000);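 active = mean replicate score, as percent of positive control median, at least 50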;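 also: strain carries kanamycin resistance gene driven by streptokinase promoter and grows in 40 µg/ml kanamycin; loss of luminescence reflects streptokinase promoter inhibition or plain growth inhibition; 0% = median of DMSO wells and 100% = positive control at its reference dose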
tim10-1 inh: growth inhibitors of tim10-1 mutant yeast; S. cerevisiae tim10-1 ts strain growth, BacTiter-Glo, 24 h; inhibition, % at 20 µM; actives 2.2% (n = 330,000); AID 463190;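 active = inhibition of at least 40%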;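 also: mutant grown at 25 °C; 0% = DMSO wells with yeast and 100% = wells holding no yeast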
NLRP3 yeast inh: blocks the NALP3 inflammasome reconstituted in yeast; Yeast reconstituted NLRP3/ASC/caspase-1, beta-gal luminescence, 24 h; inhibition, % at 10 µM; actives 0.39% (n = 330,000); AID 2825;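 active = inhibition of 50% or more; inactive = inhibition below 50%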;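 also: plate controls were induced DMSO wells for no effect and uninduced yeast grown without galactose for full effect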
tim23-1 inh: inhibits growth of tim23-1 mutant yeast | inhibition, % at 20 µM | actives 1.3% (n = 330,000) | S. cerevisiae tim23-1 growth, BacTiter-Glo luminescence, 24 h | AID 463212;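 active = growth inhibition of the mutant yeast at or above 50%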;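 also: temperature-sensitive mutant grown at 25 °C; plate controls were DMSO-treated mutant yeast for no effect and medium wells lacking yeast for full effect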
PfHsp90 set2: reduces growth (ATP signal) of yeast expressing P. falciparum Hsp90; S. cerevisiae expressing PfHsp90, BacTiter-Glo ATP, 48 h; yeast lacking PDR1 and PDR3 efflux regulators; inhibition, % at 9.4 µM; actives 0.32% (n = 310,000); AID 504621;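 active = every replicate shows inhibition above about 80%, whatever the replicate mean, limit read from the data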;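 also: 0% = DMSO neutral controls and 100% = 20 µM radicicol positive controls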
tim10 confirm: confirmation of TIM10 yeast growth inhibitors; actives 63% (n = 4,600); inhibition, % at 10 µM; shares compounds with TIM10 inh; S. cerevisiae tim10 strain growth, BacTiter-Glo luminescence, 24 h;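 active = inhibition of yeast growth at or above a set limit in either of two replicates at 10 µM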;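 also: this counterscreen used the strain with wild-type TIM10; 0% = yeast with DMSO and 100% = medium wells lacking yeast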
* marks the source's active call; other numbers are inactive results. The list is not random: actives were taken first. Their share in the collection is about 4.6%.

Results for CC(=O)Nc1ccc(/C=C(\C#N)C(=O)NC2CCCCC2C)cc1 (stereo unspecified) ?
TIM10 inh: 68*; SKKanGAS inh: 7; tim10-1 inh: 38; NLRP3 yeast inh: 16; tim23-1 inh: 47; PfHsp90 set2: 0; tim10 confirm: 45*

What do the screens show for `CC(=O)N1c2ccc(S(=O)(=O)N(C)CC(=O)NC(C)c3ccccc3)cc2CC1C` (stereo unspecified)?
TIM10 inh: 0; SKKanGAS inh: -4; tim10-1 inh: 2; NLRP3 yeast inh: -8; tim23-1 inh: 5; PfHsp90 set2: 1

Results for CCOc1ccc(CCNC(=O)c2cccc(S(=O)(=O)N3CCN(C(C)=O)CC3)c2)cc1OCC ?
TIM10 inh: 8; SKKanGAS inh: -6; tim10-1 inh: -18; NLRP3 yeast inh: 16; tim23-1 inh: -9; PfHsp90 set2: -2

How did Cc1ccc(C2C3=C(CC(C)(C)CC3=O)N=C3c4ccccc4C(=O)C32)cc1 (stereo unspecified) do in these assays?
TIM10 inh: 17; SKKanGAS inh: 20; tim10-1 inh: 20; NLRP3 yeast inh: 9; tim23-1 inh: 28; PfHsp90 set2: -12

Results for O=C1Nc2cc3c(cc2C1=O)sc1ccccc13 ?
TIM10 inh: 50*; SKKanGAS inh: -10; tim10-1 inh: 22; NLRP3 yeast inh: 23; tim23-1 inh: 0; tim10 confirm: 68*

How did O=C(N/N=C\C=C\c1ccco1)c1cc(-c2ccc3ccccc3c2)n[nH]1 do in these assays?
TIM10 inh: 52*; SKKanGAS inh: 23; tim10-1 inh: 16; NLRP3 yeast inh: 5; tim23-1 inh: 8; PfHsp90 set2: 10; tim10 confirm: 40*

What do the screens show for `S=C(NCCCc1ccccc1)Nc1ccccc1`?
TIM10 inh: 23; tim10-1 inh: 29; NLRP3 yeast inh: 14; tim23-1 inh: 47; PfHsp90 set2: -26

How did CCc1ccc(NS(=O)(=O)c2ccc(C)c(C(=O)N3CCOCC3)c2)cc1 do in these assays?
TIM10 inh: -3; SKKanGAS inh: -4; tim10-1 inh: 3; NLRP3 yeast inh: 22; tim23-1 inh: 3; PfHsp90 set2: -8

How did COC(=O)C(C)Oc1ccc(Cc2ncc(C(F)(F)F)cc2Cl)cc1 (stereo unspecified) do in these assays?
TIM10 inh: -2; SKKanGAS inh: 0; tim10-1 inh: 21; NLRP3 yeast inh: 19; tim23-1 inh: 7; PfHsp90 set2: -8

Results for CCn1c(=O)c(C(=O)NCc2ccccc2)c(O)c2ccccc21 ?
TIM10 inh: -14; SKKanGAS inh: 7; tim10-1 inh: -43; NLRP3 yeast inh: 14; tim23-1 inh: 36; PfHsp90 set2: 7

How did OCCCn1c(C2CCCN2c2nc(-c3ccc(F)cc3)cs2)nc2cc(Cl)c(N3CCCCC3)cc21 (stereo unspecified) do in these assays?
TIM10 inh: -10; SKKanGAS inh: 17; tim10-1 inh: -14; NLRP3 yeast inh: 6; tim23-1 inh: -9; PfHsp90 set2: 3

What do the screens show for `CCc1cc(-c2n[nH]c(=S)n2C(C)c2ccccc2)cs1` (stereo unspecified)?
TIM10 inh: 41*; SKKanGAS inh: -7; tim10-1 inh: 26; NLRP3 yeast inh: 0; tim23-1 inh: 40; tim10 confirm: 20

How did Brc1ccc2[nH]c3c(N4CCc5ccccc5C4)ncnc3c2c1 do in these assays?
TIM10 inh: 43*; SKKanGAS inh: 86*; tim10-1 inh: 37; NLRP3 yeast inh: 13; tim23-1 inh: 42; tim10 confirm: 14

How did O=C(O)c1ccc(CNCc2cccc(Oc3ccccc3)c2)cc1 do in these assays?
TIM10 inh: 11; SKKanGAS inh: 2; tim10-1 inh: -11; NLRP3 yeast inh: 0; tim23-1 inh: 3; PfHsp90 set2: 5

How did C=CCOC(=O)C1=C(C)NC(=O)NC1c1cc(Cl)cc(Cl)c1OC (stereo unspecified) do in these assays?
TIM10 inh: 5; SKKanGAS inh: -16; tim10-1 inh: 2; NLRP3 yeast inh: 11; tim23-1 inh: 3; PfHsp90 set2: -17

What do the screens show for `COc1cccc(/C=N/n2cnc3cc(C)c(C)cc32)c1OC`?
TIM10 inh: 42*; SKKanGAS inh: 1; tim10-1 inh: 35; NLRP3 yeast inh: 22; tim23-1 inh: 27; PfHsp90 set2: -6; tim10 confirm: 36*

Results for CN(C)c1cc(N/N=C/c2ccc(Cl)cc2)nc(N(C)C)n1 ?
SKKanGAS inh: -21; PfHsp90 set2: 18

Results for CCN=c1scc(-c2ccccc2)n1/N=C/c1ccccn1 ?
TIM10 inh: 45*; SKKanGAS inh: -6; tim10-1 inh: 36; NLRP3 yeast inh: 12; tim23-1 inh: 35; PfHsp90 set2: 3; tim10 confirm: 24

What do the screens show for `CC(C)COc1cc(=O)[nH]c(SCC(C)C)n1`?
TIM10 inh: 45*; SKKanGAS inh: 0; tim10-1 inh: 36; NLRP3 yeast inh: -40; tim23-1 inh: 9; PfHsp90 set2: 8; tim10 confirm: 39*

How did O=C(N/N=C/c1cccc(OC(=O)c2ccco2)c1)c1ccc(F)cc1 do in these assays?
TIM10 inh: 41*; SKKanGAS inh: -3; tim10-1 inh: 13; NLRP3 yeast inh: 13; tim23-1 inh: 14; PfHsp90 set2: 17; tim10 confirm: 32*

What do the screens show for `O=C(COC(=O)c1ccccn1)c1ccc([N+](=O)[O-])cc1`?
TIM10 inh: 5; SKKanGAS inh: 22; tim10-1 inh: -2; NLRP3 yeast inh: 2; tim23-1 inh: 0; PfHsp90 set2: -17

How did Cc1ccccc1-c1nc2ccc(Cl)cc2c(=O)n1O do in these assays?
TIM10 inh: -15; SKKanGAS inh: 17; tim10-1 inh: -39; NLRP3 yeast inh: 19; tim23-1 inh: 10; PfHsp90 set2: -15

What do the screens show for `COc1ccc(C(=O)N2CCCC(c3ccccc3)=N2)cc1`?
TIM10 inh: 45*; SKKanGAS inh: 16; tim10-1 inh: 40; NLRP3 yeast inh: 30; tim23-1 inh: 39; PfHsp90 set2: 5; tim10 confirm: 22

How did O=C(Nc1ccc2ccccc2c1)C(c1ccccc1)C1CCCC1 (stereo unspecified) do in these assays?
TIM10 inh: 44*; SKKanGAS inh: 2; tim10-1 inh: 20; NLRP3 yeast inh: 17; tim23-1 inh: 7; PfHsp90 set2: -11; tim10 confirm: 24

How did COc1ccc(CCNC(=O)/C=C/c2ccc(S(=O)(=O)N3CCOCC3)cc2)cc1 do in these assays?
TIM10 inh: 9; tim10-1 inh: 7; NLRP3 yeast inh: 13; tim23-1 inh: 6; PfHsp90 set2: -10

Results for CC(Oc1ccccc1)C(=O)Nc1ccc(F)c(S(=O)(=O)N2CCOCC2)c1 (stereo unspecified) ?
TIM10 inh: 18; tim10-1 inh: 22; NLRP3 yeast inh: 2; tim23-1 inh: 23; PfHsp90 set2: -9

Results for Cc1ccc(C(=O)/C=C/c2ccc3c(c2)OCCO3)c(O)c1 ?
TIM10 inh: 52*; SKKanGAS inh: 30; tim10-1 inh: 24; NLRP3 yeast inh: 22; tim23-1 inh: 48; PfHsp90 set2: 16; tim10 confirm: 52*

Results for O=C(N/N=C/c1ccc2cccc(OCc3ccccc3)c2n1)c1ccc(Cl)cc1 ?
TIM10 inh: 17; SKKanGAS inh: 12; tim10-1 inh: 9; NLRP3 yeast inh: 22; tim23-1 inh: 0; PfHsp90 set2: -28

Compound activity from PubChem BioAssay.
